Reference: PubChem BioAssay
Activity calls are given as the source filed them. Unless noted, the rule behind the calls is not given here.

Experiments:
[1] = test system: Wnt5a (protein binding on small-molecule microarray); assay: small molecules binding Wnt5a protein – biophysical, small-molecule microarray, 635/667 nm fluorescence, primary screen (AID 1142); settings: 635 nm fluorescence, higher = more signal;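 note: fluorescence read at 667 nm with signal to noise per printed feature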
[2] = ATP-based viability of Huh7 replicon cells – cell-based, CellTiter-Glo luminescence, basal, 48 h, cytotoxicity control for HCV replication inhibitor project, primary screen (AID 1143); settings: higher = more signal, called active from +8 up or from −8 down;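 note: Huh7 hepatoma cells carrying a hepatitis C replication reporter with no stimulus; test concentration not given here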
[3] = Pseudomonas biofilm growth suppression – PAO1 strain, BacTiter-Glo luminescence, LB-PBS, primary screen (AID 1144); settings: P. aeruginosa PAO1 biofilm, 12 h, higher = more signal
[4] = basal CRE-LacZ reporter activity in PC12 – cell-based, unstimulated, primary screen (AID 1145); settings: no forskolin, luminescence, 4.5 h, higher = more signal, called active from +8 up or from −8 down
[5] = forskolin-driven CRE-LacZ activity in PC12 – cell-based, CRE-LacZ reporter, forskolin-stimulated, primary screen (AID 1146); settings: luminescence, 4.5 h, higher = more signal, called active from +8 up or from −8 down;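 note: PC12 cells with 6xCRE LacZ reporter stimulated by forskolin 10 µM; beta-galactosidase reporter signal reflecting CREB driven transcription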
[6] = target: Streptavidin (Streptomyces avidinii) (UniProt P22629); assay: compounds binding control protein streptavidin – biophysical, small-molecule microarray, 635/667 nm fluorescence, artefact control for SMM compound annotation, primary screen (AID 1147); settings: higher = more signal;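 note: signal reflects streptavidin binding to arrayed compounds as a control protein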
Sequence of Streptavidin (Streptomyces avidinii) (P22629 whole entry, looked up): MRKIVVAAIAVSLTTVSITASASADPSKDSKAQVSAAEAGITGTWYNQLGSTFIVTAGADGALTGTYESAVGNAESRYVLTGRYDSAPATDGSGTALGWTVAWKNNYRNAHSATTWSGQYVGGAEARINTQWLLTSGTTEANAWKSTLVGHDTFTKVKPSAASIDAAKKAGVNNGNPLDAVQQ

[7] = probe aInhba binding on compound microarray – biochemical, small-molecule microarray, 635/667 nm fluorescence, primary screen (AID 1148); settings: higher = more signal;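 note: score merges 667nm spot fluorescence with signal-to-noise for antibody binding to printed compounds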
[8] = target: Torsin-1A (Homo sapiens) (UniProt O14656); assay: TOR1A wild-type binding on microarray – cell lysate, small-molecule microarray, lysate, 635/667 nm, primary screen (AID 1149); settings: COS7 hTOR1A-WT lysate, 635 nm fluorescence, higher = more signal
Sequence of Torsin-1A (Homo sapiens) (O14656 whole entry, looked up): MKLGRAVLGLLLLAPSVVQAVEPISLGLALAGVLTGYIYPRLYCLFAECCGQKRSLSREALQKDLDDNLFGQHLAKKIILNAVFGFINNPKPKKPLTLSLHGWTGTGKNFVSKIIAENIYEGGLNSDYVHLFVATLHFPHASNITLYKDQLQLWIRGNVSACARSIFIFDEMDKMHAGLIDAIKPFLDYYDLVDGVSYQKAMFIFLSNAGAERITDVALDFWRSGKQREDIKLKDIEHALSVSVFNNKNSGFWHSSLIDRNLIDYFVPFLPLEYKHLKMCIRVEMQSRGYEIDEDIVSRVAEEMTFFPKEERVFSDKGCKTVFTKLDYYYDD

[9] = target: Torsin-1A (Homo sapiens) (UniProt O14656); assay: torsin A mutant lysate binding on microarrays – cell lysate, small-molecule microarray, COS7 lysate, 635/667 nm fluorescence, primary screen (AID 1150); settings: COS7 hTOR1A mutant lysate, 635 nm fluorescence, higher = more signal;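 note: score pools 667 nm emission and signal to noise measuring lysate protein binding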
[10] = test system: Sonic hedgehog protein (Shh); assay: Sonic hedgehog microarray binding compounds – biochemical, small-molecule microarray, 635/667 nm fluorescence, primary screen (AID 1151); settings: 635 nm fluorescence, higher = more signal;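 note: Shh protein binding to compounds spotted on small-molecule microarray slides; score combines spot fluorescence intensity with signal-to-noise across triplicate slides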
[11] = optical density shifts of acrAB sulA E. coli – strain DRC41, OD650, 48 h, E. coli filamentation inducer project, primary screen (AID 1152); settings: higher = more signal, called active from +8 up or from −8 down;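 note: E. coli MC1000 strain DRC41 lacking acrAB efflux pump and sulA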
[12] = probe aLefty1 binding on compound microarray – biochemical, small-molecule microarray, 635/667 nm fluorescence, primary screen (AID 1153); settings: higher = more signal;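 note: score merges spot fluorescence with signal-to-noise ratio from the scanned slide images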
[13] = plasmodial surface anion channel blockers, osmotic lysis – cell-based, P. falciparum Indochina, OD700, 1 h, primary screen (AID 1154); settings: P. falciparum Indochina infected RBC osmotic lysis, higher = more signal, called active from +8 up or from −8 down
[14] = plasmodial surface anion channel blockers, osmotic lysis – cell-based, P. falciparum Indochina, OD700, 2 h, primary screen (AID 1155);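 note: lysis reports solute entry through the parasite surface anion channel PSAC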; settings: P. falciparum Indochina infected erythrocytes, higher = more signal, called active from +8 up or from −8 down
[15] = changes in parasitized red cell lysis, either direction – P. falciparum Indochina, OD700, 3 h, PSAC antagonist project, primary screen (AID 1156); settings: P. falciparum-infected erythrocytes, osmotic lysis, higher = more signal, called active from +8 up or from −8 down
[16] = plasmodial surface anion channel blockers, osmotic lysis – cell-based, P. falciparum Indochina, OD700, 18 h, primary screen (AID 1157); settings: P. falciparum Indochina infected erythrocytes, osmotic lysis OD700, 18 h; higher = more signal, called active from +8 up or from −8 down
[17] = S6 kinase pathway phospho-S6 level changes – cell-based, A549, cytoblot, luminescence, serum-stimulated, primary screen (AID 1158); settings: 5 h, higher = more signal;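 note: serum-stimulated A549 lung adenocarcinoma cells; signal is phosphorylated S6 detected by cytoblot immunostaining with HRP secondary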
[18] = target: NADPH oxidase 2 (Homo sapiens) (UniProt P04839); assay: compounds shifting NOX2 Amplex Red fluorescence – cell-based, HEK293-NOX2, PMA-stimulated, NOX inhibitor project, primary screen (AID 1159); settings: 45 min, higher = more signal, called active from +8 up or from −8 down; note: test concentration not given here
Sequence of NADPH oxidase 2 (Homo sapiens) (P04839 whole entry, looked up): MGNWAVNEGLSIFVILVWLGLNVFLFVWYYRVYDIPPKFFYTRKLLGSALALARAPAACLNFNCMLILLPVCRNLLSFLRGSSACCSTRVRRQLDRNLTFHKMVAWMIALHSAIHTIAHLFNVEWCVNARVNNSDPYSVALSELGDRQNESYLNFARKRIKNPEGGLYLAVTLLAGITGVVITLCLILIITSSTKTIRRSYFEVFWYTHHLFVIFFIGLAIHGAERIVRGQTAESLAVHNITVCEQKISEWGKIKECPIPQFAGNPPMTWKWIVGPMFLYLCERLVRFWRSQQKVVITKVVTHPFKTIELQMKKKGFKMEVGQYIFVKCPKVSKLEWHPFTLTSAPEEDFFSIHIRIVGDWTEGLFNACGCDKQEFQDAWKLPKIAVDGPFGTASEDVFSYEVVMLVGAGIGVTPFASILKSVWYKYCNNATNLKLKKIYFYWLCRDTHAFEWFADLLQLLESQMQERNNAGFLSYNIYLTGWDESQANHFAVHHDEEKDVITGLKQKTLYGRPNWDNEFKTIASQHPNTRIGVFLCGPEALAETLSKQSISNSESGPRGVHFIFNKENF

[19] = target: NADPH oxidase 4 (Homo sapiens) (UniProt Q9NPH5); assay: compounds shifting NOX4 Amplex Red fluorescence – cell-based, HEK293-NOX4, tetracycline-induced, NOX inhibitor project, primary screen (AID 1160); settings: HEK293-NOX4, Amplex Red H2O2 fluorescence, 45 min; higher = more signal, called active from +8 up or from −8 down
Sequence of NADPH oxidase 4 (Homo sapiens) (Q9NPH5 whole entry, looked up): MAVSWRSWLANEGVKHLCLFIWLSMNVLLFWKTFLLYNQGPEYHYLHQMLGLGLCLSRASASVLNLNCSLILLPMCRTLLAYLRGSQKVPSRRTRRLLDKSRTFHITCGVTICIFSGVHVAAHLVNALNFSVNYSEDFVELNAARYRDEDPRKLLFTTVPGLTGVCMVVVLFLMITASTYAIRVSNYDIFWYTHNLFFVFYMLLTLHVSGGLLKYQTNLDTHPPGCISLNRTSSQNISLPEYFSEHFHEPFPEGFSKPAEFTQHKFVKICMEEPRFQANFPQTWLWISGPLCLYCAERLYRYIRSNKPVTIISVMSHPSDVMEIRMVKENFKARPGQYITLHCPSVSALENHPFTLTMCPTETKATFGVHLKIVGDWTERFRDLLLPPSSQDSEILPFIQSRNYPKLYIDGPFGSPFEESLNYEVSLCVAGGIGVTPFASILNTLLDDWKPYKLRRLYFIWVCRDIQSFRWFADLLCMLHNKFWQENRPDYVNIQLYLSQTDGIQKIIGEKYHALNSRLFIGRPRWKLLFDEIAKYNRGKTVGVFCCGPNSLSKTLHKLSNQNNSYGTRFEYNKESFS

[20] = target: NADPH oxidase 5 (Homo sapiens) (UniProt Q96PH1); assay: compounds shifting NOX5 Amplex Red fluorescence – cell-based, HEK293-NOX5, NOX inhibitor project, primary screen (AID 1161); settings: HEK293-NOX5, ionomycin, 45 min, higher = more signal
Sequence of NADPH oxidase 5 (Homo sapiens) (Q96PH1 whole entry, looked up): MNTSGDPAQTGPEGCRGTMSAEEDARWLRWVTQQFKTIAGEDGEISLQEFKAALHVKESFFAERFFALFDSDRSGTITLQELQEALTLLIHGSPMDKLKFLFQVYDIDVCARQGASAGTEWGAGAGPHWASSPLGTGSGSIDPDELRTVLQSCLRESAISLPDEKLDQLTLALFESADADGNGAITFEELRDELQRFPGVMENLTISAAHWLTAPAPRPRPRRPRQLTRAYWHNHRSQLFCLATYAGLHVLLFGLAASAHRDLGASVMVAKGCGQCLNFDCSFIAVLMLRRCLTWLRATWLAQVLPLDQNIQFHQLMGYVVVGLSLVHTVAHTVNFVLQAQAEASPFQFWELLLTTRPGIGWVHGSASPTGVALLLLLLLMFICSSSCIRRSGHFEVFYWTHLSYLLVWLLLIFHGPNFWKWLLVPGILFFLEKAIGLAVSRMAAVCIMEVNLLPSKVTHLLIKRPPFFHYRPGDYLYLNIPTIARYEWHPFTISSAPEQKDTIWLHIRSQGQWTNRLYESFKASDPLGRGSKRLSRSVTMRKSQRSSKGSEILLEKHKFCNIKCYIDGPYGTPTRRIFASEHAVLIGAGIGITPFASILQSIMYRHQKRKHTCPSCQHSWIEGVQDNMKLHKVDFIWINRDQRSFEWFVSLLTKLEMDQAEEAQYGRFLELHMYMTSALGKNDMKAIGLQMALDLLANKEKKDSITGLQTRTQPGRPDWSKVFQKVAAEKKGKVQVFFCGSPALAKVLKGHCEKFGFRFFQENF

Compound | composite z-score [1] | z-score [2] | z-score [3] | z-score [4] | z-score [5] | composite z-score [6] | composite z-score [7] | composite z-score [8] | composite z-score [9] | composite z-score [10] | z-score [11] | composite z-score [12] | z-score [13] | z-score [14] | z-score [15] | z-score [16] | z-score [17] | z-score [18] | z-score [19] | z-score [20]
O=C1O[C@H](c2ccccc2)[C@H](c2ccccc2)N2[C@H]1[C@@H](C(=O)NC[C@H](O)c1ccccc1)[C@]1(C(=O)Nc3ccc(C#CC4(O)CCCCCC4)cc31)[C@H]2c1ccc(OCCO)cc1 | 0.288 | -5.26 (inactive) | -0.37 (inactive) | -0.231 (inactive) | -0.581 (inactive) | 0.463 | 0.0082 | 0.127 | 0.644 | 0.756 | 3.02 (inactive) | 0.0811 | 3.64 (inactive) | -0.0068 (inactive) | 0.226 (inactive) | -1.03 (inactive) | 2.78 | 2.48 (inactive) | 0.0727 (inactive) | 0.139
CCCN1C(=O)[C@@]2(CCS(=O)(=O)c3ccccc3)N=C(c3ccc(OCCCO)cc3)O[C@H]2c2ccccc21 | 0.286 | -4.26 (inactive) | -1.6 (inactive) | 0.997 (inactive) | -1.61 (inactive) | -0.0174 | 0.0528 | 0.069 | 0.655 | 1.58 | 0.33 (inactive) | 0.498 | 34.1 (active) | 32.4 (active) | 1.93 (inactive) | 3.19 (inactive) | 0.43 | -2.38 (inactive) | -0.683 (inactive) | -1.74
COc1ccc([Si](C)(C)[C@@H]2[C@@H](CCO)O[C@]3(C(=O)N(Cc4ccccc4)c4ccccc43)[C@H]2C)cc1 | -0.0721 | -1.98 (inactive) | 0.773 (inactive) | 0.0352 (inactive) | -0.46 (inactive) | -0.155 | 1 | -0.239 | -0.283 | 0.0843 | 1.25 (inactive) | -0.0143 | 1.13 (inactive) | 0.81 (inactive) | 0.117 (inactive) | 0.353 (inactive) | 0.779 | 1.57 (inactive) | -0.523 (inactive) | 1.84
COCCOC(=O)N1C(=O)[C@@]2(c3cc(C#CC4=CCCCC4)ccc31)[C@H](c1ccc(O)cc1)N1[C@H](c3ccccc3)[C@H](c3ccccc3)OC(=O)[C@H]1[C@@H]2C(=O)N1CCCCCCC1 | 0.288 | -3.42 (inactive) | -0.307 (inactive) | -1.01 (inactive) | -1.09 (inactive) | 1.29 | 0.0818 | 0.588 | 0.594 | 1.76 | 1.65 (inactive) | 1.49 | -0.138 (inactive) | -0.321 (inactive) | -0.52 (inactive) | 0.389 (inactive) | -0.137 | 1.06 (inactive) | 0.325 (inactive) | 1.53
